The record followed here is PubChem BioAssay (NCI).

Experiment in all cases: NCI-60 one-dose screen, 48 h (100 = growth as untreated, 0 = no growth, -100 = all killed)
One test has as its system HCT-15 colon. Particulars: 10 µM unless noted.
The subject of the next test is HT29 colon. Particulars: 10 µM unless noted.
In a further test the test system is SNB-75 CNS. Particulars: 10 µM unless noted.
A further test concerns SNB-19 CNS. Particulars: 10 µM unless noted.
The test system of the next test is U251 CNS. Particulars: 10 µM unless noted.
The subject of the next test is UACC-62 melanoma. Particulars: 10 µM unless noted.
A further test concerns LOX IMVI melanoma. Particulars: 10 µM.
A further test concerns SK-MEL-28 melanoma. Particulars: 10 µM unless noted.
Another test concerns SK-MEL-5 melanoma. Particulars: 10 µM unless noted.
A further test has as its system PC-3 prostate. Particulars: 10 µM unless noted.

The panel holds about 83,000 compounds, 20% with a hit somewhere; the sample as a whole holds those more often.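 The endpoint reported here, percent growth, reads 100 for growth as untreated, 0 for no net growth and -100 for all cells dead.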 A number with no mark means an inactive call. Active and inactive are the calls of the source. How the source made its calls: active means growth percent below 10; inactive means the rest.

Take `CC(=O)O[C@H]1CC[C@]2(C)C3=C(C(=O)C[C@H]2C1(C)C)[C@]1(C)CC[C@H]([C@H](C)CCC(=O)O)[C@@]1(C)CC3=O`: the growth in the test with HCT-15 colon is 95.5%; in the test on HT29 colon, 89.7%; in the test on SNB-75 CNS, 91.7%; in the test on SNB-19 CNS, 108%; in the test on U251 CNS, 101%; in the test with UACC-62 melanoma, 106%. Moreover, the growth in the test on LOX IMVI melanoma was 98.1%; with SK-MEL-28 melanoma, 105%.

For the molecule `COc1ccc(Br)c2c1C(=O)CC2`, the growth in the test with HCT-15 colon was 110%; with HT29 colon, 106%; in the test on SNB-75 CNS it was 99.6%; in the test with SNB-19 CNS, 108%; with U251 CNS, 107%; in the test with SK-MEL-5 melanoma, 109%. Also, the growth with LOX IMVI melanoma was 104%; in the test with SK-MEL-28 melanoma it was 135%.

Turning to `CCOC(=O)c1ccc(Nc2sc(C(=O)c3ccc(Br)cc3)c(N)c2C#N)cc1`, the growth in the test with HCT-15 colon is 27%; with HT29 colon, 2.05% (active); in the test with SNB-75 CNS, -18.6% (active); in the test on SNB-19 CNS, 62.5%; in the test with PC-3 prostate, 17.5%; with SK-MEL-5 melanoma it was 12.6%. Moreover, the growth was 36.7% with UACC-62 melanoma, 38.8% in the test on LOX IMVI melanoma and 36.3% with SK-MEL-28 melanoma.

Turning to `CCOC(=O)c1cc(Cl)c(O)c(Cl)c1`, the growth with SNB-19 CNS is 106%.

As to `CC1CCC(C)(C)c2ccccc21` (configuration not stated), the growth in the test with SNB-19 CNS is 103%.

Consider `CCOC(=O)c1c[nH][nH]c1=O`, for which the growth was 103% in the test with HCT-15 colon; 105% in the test on HT29 colon; 99.1% in the test on SNB-19 CNS; 103% in the test with U251 CNS; 105% with SK-MEL-5 melanoma; 96.2% in the test with UACC-62 melanoma. The growth with LOX IMVI melanoma is 97.8%; in the test with SK-MEL-28 melanoma it was 127%.

Take `Cc1cccc(-[n+]2noc(N)n2)c1`: the growth with HCT-15 colon was 66.4%; with HT29 colon it was 102%; with SNB-19 CNS, 81.4%; in the test with U251 CNS, 86%; with SK-MEL-5 melanoma it was 97.4%; in the test with UACC-62 melanoma, 40.7%. In addition, the growth is 46.9% in the test with LOX IMVI melanoma and 113% with SK-MEL-28 melanoma.

Take `CC(=O)N=c1ccc2nc3c(cc(N)c4ccccc43)oc-2c1`: the growth is -75.5% (active) with HCT-15 colon; 1.15% (active) with HT29 colon; -11.1% (active) in the test with SNB-19 CNS; -73.7% (active) with U251 CNS; 2.46% (active) in the test with PC-3 prostate; -100% (active) in the test with SK-MEL-5 melanoma. Also, the growth with UACC-62 melanoma is -61.2% (active); in the test with LOX IMVI melanoma, -74.3% (active); in the test with SK-MEL-28 melanoma, -2.3% (active).

With `O=C1NCC2CCCC1C2` (configuration not stated), the growth in the test on HCT-15 colon is 104%; with HT29 colon it was 105%; in the test on SNB-19 CNS, 99.6%; with U251 CNS, 112%; in the test with SK-MEL-5 melanoma it was 107%; with UACC-62 melanoma it was 105%. Besides, the growth with LOX IMVI melanoma was 103%; with SK-MEL-28 melanoma it was 110%.

As to `COc1cc2c(c(OC)c1OC)-c1ccc(SC)c(=O)cc1[C@@H](NC1OC(CO)C(O)C(O)C1O)CC2` (some centres not stated), the growth is 14.8% with HCT-15 colon; 0.658% (active) in the test on HT29 colon; 71.5% in the test on SNB-19 CNS; 15.7% in the test with PC-3 prostate; -18.3% (active) with SK-MEL-5 melanoma; 43.3% with UACC-62 melanoma. Also, the growth in the test with LOX IMVI melanoma is 22.3%; with SK-MEL-28 melanoma, 61.1%.

As to `COC(=O)C1=C(C)C(=O)CC1`, the growth with HCT-15 colon is 121%; with HT29 colon it was 98.3%; with SNB-19 CNS, 104%; in the test on U251 CNS, 115%; with PC-3 prostate it was 96.2%; in the test on SK-MEL-5 melanoma it was 110%. In addition, the growth in the test with UACC-62 melanoma was 100%; with LOX IMVI melanoma, 118%; in the test with SK-MEL-28 melanoma, 110%.

For `COC1OC(C(O)C(O)CO)C(O)C(O)C1O` (configuration not stated), the growth in the test on HCT-15 colon was 99.1%; in the test with HT29 colon, 100%; with SNB-19 CNS, 105%; in the test with U251 CNS it was 98.9%; with PC-3 prostate, 95.6%; with SK-MEL-5 melanoma, 107%. The results for the growth in the test with UACC-62 melanoma, in the test with LOX IMVI melanoma and in the test with SK-MEL-28 melanoma were 102%, 102% and 101%, respectively.

On to `CC(C)(C)NCCC(O)c1cc(C(F)(F)F)nc2c(C(F)(F)F)cccc12` (configuration not stated), for which the growth is 79.2% with HCT-15 colon; 66.5% in the test with HT29 colon; 87.2% in the test on SNB-19 CNS; 54.3% in the test on U251 CNS; 55.3% in the test on PC-3 prostate; 81.8% with SK-MEL-5 melanoma. Moreover, the growth was 74.7% in the test on UACC-62 melanoma, 1.78% (active) in the test on LOX IMVI melanoma and 117% with SK-MEL-28 melanoma.

As for `CCOC(=O)CNC(=O)Sc1ccc(C(C)(C)C)cc1`, the growth in the test with HCT-15 colon is 94.3%; in the test on HT29 colon, 114%; in the test with SNB-19 CNS, 103%; in the test with U251 CNS, 83.5%; with SK-MEL-5 melanoma it was 107%; in the test with UACC-62 melanoma it was 91%. In addition, the results for the growth in the test on LOX IMVI melanoma and with SK-MEL-28 melanoma were 83.9% and 113%, respectively.

Consider `Cc1ccc(C)c(CN(C)C)c1O`, for which the growth is 121% in the test with HCT-15 colon; 115% in the test with HT29 colon; 122% in the test with SNB-19 CNS; 99.6% in the test with U251 CNS; 102% in the test on PC-3 prostate; 107% in the test on SK-MEL-5 melanoma. Also, the growth in the test on UACC-62 melanoma is 117%; with SK-MEL-28 melanoma it was 102%.

`C=COC(=O)C(C)(C)C`: the growth with HCT-15 colon was 102%; in the test on HT29 colon, 104%; with SNB-19 CNS, 95.3%; in the test on U251 CNS, 99.4%; with PC-3 prostate, 95.3%; in the test on SK-MEL-5 melanoma, 99.9%. Moreover, the growth in the test with UACC-62 melanoma was 99.9%; in the test with LOX IMVI melanoma, 96.4%; in the test on SK-MEL-28 melanoma it was 108%.

Regarding `CC(=O)NC(CCC(=O)c1ccccc1)C(=O)O` (configuration not stated), the growth was 104% in the test on HCT-15 colon; 93.6% with HT29 colon; 101% in the test on SNB-19 CNS; 87.6% with U251 CNS; 80.2% with PC-3 prostate; 97% in the test with SK-MEL-5 melanoma. Besides, the growth in the test on UACC-62 melanoma was 97.4%; in the test on LOX IMVI melanoma, 100%; in the test with SK-MEL-28 melanoma, 105%.

In the case of `O=C(Nc1ccc([N+](=O)[O-])cc1)C(=O)Nc1ccc([N+](=O)[O-])cc1`, the growth is 101% in the test on HCT-15 colon; 91.5% with HT29 colon; 99.6% in the test with SNB-19 CNS; 81.2% in the test with U251 CNS; 90.5% in the test on PC-3 prostate; 100% with SK-MEL-5 melanoma. The growth in the test with UACC-62 melanoma is 97%; with LOX IMVI melanoma, 94.9%; with SK-MEL-28 melanoma, 115%.

Take `CCCCCC#CC(=O)O`: the growth with HCT-15 colon was 105%; in the test with HT29 colon, 99.5%; in the test with SNB-19 CNS it was 108%; in the test on U251 CNS, 98.4%; in the test on PC-3 prostate it was 98.2%; in the test on SK-MEL-5 melanoma, 111%. In addition, the growth in the test with UACC-62 melanoma is 104%; with LOX IMVI melanoma, 104%; with SK-MEL-28 melanoma it was 113%.
